# Source: PubChem BioAssay
# Unmarked numbers belong to inactive results.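 Rule for the calls: active = viability at or under a set limit in both replicates, limit being median viability minus 3 SD (cut at about 48% in these data, passing the limit was not always enough); inconclusive = at or under the limit in just one replicate; inactive = at or above the limit in both replicates.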
# Assay: growth inhibitors of H69AR lung tumor, primary screen, human, duplicate replicates (AID 580);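 note: 100% = mean luminescence of untreated wells and 0% = no signal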
# Settings: H69AR lung tumor cells viability, ATP luminescence, 72 h; at 10 µM; hits give low values
row,SMILES,viability
1,Nc1nc(N2CCCCC2)nc(N(c2ccccc2)c2ccccc2)n1,70.6%
2,O=C1c2ccccc2C(Nc2cccnc2)N1Cc1ccccc1Cl (stereo unspecified),86.3%
3,CCN1CCN(c2nc3c(c(=O)[nH]c(=O)n3C)n2CCSc2nc3ccccc3s2)CC1,88.6%
4,COc1cc(C(O)c2nc3ccccc3n2C)cc(OC)c1OC (stereo unspecified),103%
5,CCOC(=O)N1CCC(Nc2nc3ccccc3n3cnnc23)CC1,87.1%
6,COc1ccc(C2C(C(C)=O)=C(C)N=c3s/c(=C/c4ccc5c(c4)OCO5)c(=O)n32)cc1 (stereo unspecified),112%
7,CCOC(=O)C1=C(C)N(C)C(=O)NC1c1ccccc1OC (stereo unspecified),175%
8,CCCCS(=O)(=O)NC1=NCN(CCOC(=O)c2ccccc2)CN1,102%
9,COc1ccc(-n2c(Cc3cccn3C)nnc2SCC(=O)Nc2cccc(Cl)c2)cc1,85.3%
10,CCC1CCCCN1C(=O)CSc1nnc(-c2ccc(OC)cc2)o1 (stereo unspecified),87.6%
11,COc1ccc(N(CC(=O)Nc2ccc3c(c2)OCO3)S(=O)(=O)c2c(C)nn(C)c2C)cc1,99%
12,CCOc1ccc(C2CC(c3ccccc3C)n3nc(N)nc3N2)cc1 (stereo unspecified),87.9%
13,Cc1cc(N)n2nc(-c3ccccc3)cc2n1,80.1%
14,CCCCCn1c(CCNC(=O)CCC)nc2ccccc21,87.4%
15,O=C(c1ccc2c(c1)OCCO2)N1CCCCC1,101%
16,O=C(NCCc1c[nH]c2ccccc12)c1cnc2n(c1=O)CCS2,82%
